# Data: PubChem BioAssay
# The source made the active and inactive calls. How the calls were made is not given here.
# Test system: Botulinum neurotoxin type F light chain protease (Clostridium botulinum)
# Experiment: Clostridium botulinum type F light chain protease inhibitors, microsphere substrate cleavage, validation (AID 588459)
# Details: multiplex microsphere protease substrate cleavage assay, flow cytometry; at 10 µM; stronger effect = higher value
row,SMILES,inhibition
1,O=C(Nc1ccc(F)c([N+](=O)[O-])c1)c1ccc2c(c1)OCCO2,-3.7% (inactive)
2,COC(=O)c1cc(OC)c(OC)cc1NC(=O)CN1C(=O)c2ccccc2C1=O,-3.5% (inactive)
3,COc1cc2ccc(=O)oc2c(O)c1OCC=C(C)C,-4.9% (inactive)
4,CC(C)N(C(=O)Cc1ccccc1[N+](=O)[O-])C(C)C,-0.6% (inactive)
5,CCOC(=O)C(=O)N1CCN(c2ccccc2OC)CC1,1.5% (inactive)
6,CCCCC[C@H](O)/C=C/[C@@H]1[C@@H](C/C=C\CCCC(=O)OC)[C@@H](O)C[C@H]1O,-3.3% (inactive)
7,Cc1ccc(/C(=C\CN2CCCC2)c2ccccn2)cc1,-2% (inactive)
8,O=C(O)/C=C/c1cccc(OCc2ccccc2)c1,-2.1% (inactive)
9,CCCC(=O)O[C@]1(C(=O)CO)CC[C@H]2[C@@H]3CCC4=CC(=O)CC[C@]4(C)[C@H]3[C@@H](O)C[C@@]21C,5.1% (inactive)
10,CC(C)(C)OC(=O)N1CC(O)CC1C(=O)OCC(=O)c1ccc(Cl)cc1 (stereo not given),-2.2% (inactive)
11,COc1ccc(C2=C(CN(C)C)C(c3ccccc3)c3ccccc3O2)cc1 (stereo not given),-3% (inactive)
12,Cc1coc2cc3oc(=O)c(CCC(=O)O)c(C)c3cc12,3.6% (inactive)
13,COc1ccc(C(=O)CCN2CCc3cc(OC)c(OC)cc3C2)cc1,-2.2% (inactive)
14,CC1=C(C)C(=O)C(CCCCC#CCCCC#CCO)=C(C)C1=O,-2.1% (inactive)
15,CC(C)=CCCC(C)CN1CCC(N2CCC(C(=O)N3CCCC3)CC2)CC1 (stereo not given),1.8% (inactive)
